Source: PubChem BioAssay AID1159580 (chemical genetic matrix, 2015)
Hit rate of the full screen: of about 5,500 compounds, about 2,000 (36%) were called active. Not shown: some 18% with an inconclusive outcome. Cut-off read from the data, not from the text of the source: active = normalized growth mostly below about 0.91 (no sharp cut-off); inconclusive = no clear call, values can overlap the other calls; inactive = mostly above about 0.92. The list shows a part of the results.

Test: chemical genetic growth profiling, strain panel (AID 1159580);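 note: tested at 20 µM; growth read once vehicle control cultures reached saturation at 30 °C; 1 = growth at the plate median or of vehicle wells; lower values mean less growth of the strain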
Details: growth OD
[1] = S. cerevisiae deletion strains, locus YAL013W, strain DEP1, active compounds read low
[2] = S. cerevisiae deletion strains, locus YBR229C, strain ROT2, active compounds read low
[3] = S. cerevisiae deletion strains, locus YCL061C, strain MRC1, active compounds read low
[4] = S. cerevisiae deletion strains, locus YDL101C, strain DUN1, active compounds read low
[5] = S. cerevisiae deletion strains, locus YDL134C, strain PPH21, active compounds read low
[6] = S. cerevisiae deletion strains, locus YDR150W, strain NUM1, active compounds read low
[7] = S. cerevisiae deletion strains, locus YEL061C, strain CIN8, active compounds read low
[8] = S. cerevisiae deletion strains, locus YGR078C, strain PAC10, active compounds read low
[9] = S. cerevisiae deletion strains, locus YHR030C, strain SLT2, active compounds read low
[10] = S. cerevisiae deletion strains, locus YHR087W, strain rtc3, active compounds read low
[11] = S. cerevisiae deletion strains, locus YJR043C, strain POL32, active compounds read low
[12] = S. cerevisiae deletion strains, locus YJR075W, strain HOC1, active compounds read low
[13] = S. cerevisiae deletion strains, locus YLR039C, strain RIC1, active compounds read low
[14] = S. cerevisiae deletion strains, locus YLR058C, strain SHM2 (second series), active compounds read low
[15] = S. cerevisiae deletion strains, locus YLR085C, strain ARP6, active compounds read low
[16] = S. cerevisiae deletion strains, locus YLR262C, strain YPT6, active compounds read low
[17] = S. cerevisiae deletion strains, locus YML094W, strain GIM5, active compounds read low
[18] = S. cerevisiae deletion strains, locus YMR219W, strain ESC1, active compounds read low
[19] = S. cerevisiae deletion strains, locus YMR263W, strain SAP30, active compounds read low
[20] = S. cerevisiae deletion strains, locus YNL153C, strain GIM3, active compounds read low
[21] = S. cerevisiae deletion strains, locus YNL298W, strain CLA4 (second series), active compounds read low
[22] = S. cerevisiae deletion strains, locus YNL322C, strain KRE1, active compounds read low
[23] = S. cerevisiae deletion strains, locus YNR030W, strain Alg12, active compounds read low
[24] = S. cerevisiae deletion strains, locus YPL055C, strain LGE1, active compounds read low
[25] = S. cerevisiae deletion strains, locus YPL241C, strain CIN2, active compounds read low
[26] = S. cerevisiae deletion strains, locus YPR135W, strain CTF4, active compounds read low
[27] = S. cerevisiae strains, strain wild type, active compounds read low
[28] = S. cerevisiae deletion strains, locus YJL187C, strain SWE1, active compounds read low
[29] = S. cerevisiae deletion strains, locus YKL190W, strain CNB1, active compounds read low
[30] = S. cerevisiae deletion strains, locus YGR229C, strain SMI1, active compounds read low

Measured: normalized growth

O=[N+]([O-])c1ccc(N2CCOCC2)cc1
inactive: [1] 0.996 | [2] 1 | [3] 1.02 | [4] 1.06 | [5] 0.969 | [6] 1.05 | [7] 0.969 | [8] 1.03 | [9] 1.05 | [10] 0.937 | [11] 1.04 | [12] 0.978 | [13] 0.991 | [14] 0.976 | [15] 0.98 | [16] 0.962 | [17] 0.939 | [18] 0.992 | [19] 1.03 | [20] 1.03 | [21] 0.988 | [22] 0.965 | [23] 0.974 | [24] 0.971 | [25] 1.01 | [26] 1.02 | [27] 0.982

Cc1cc(=O)n(-c2ccc([N+](=O)[O-])cc2)[nH]1
active: [1] 0.509 | [2] 0.867 | [8] 0.927 | [9] 0.34 | [10] 0.8 | [28] 0.814 | [11] 0.718 | [12] 0.847 | [29] 0.726 | [13] 0.437 | [15] 0.592 | [16] 0.583 | [17] 0.84 | [18] 0.9 | [19] 0.85 | [20] 0.884 | [21] 0.821 | [23] 0.811 | [24] 0.69 | [25] 0.811 | [26] 0.504 | [27] 0.866
inactive: [4] 0.955 | [6] 0.905 | [7] 0.958 | [14] 0.965 | S. cerevisiae deletion strains, locus YNL128W, strain TEP1, active compounds read low 0.957 | [22] 0.989

OCc1ccccc1-c1ccccc1
inactive: [1] 0.995 | [2] 0.984 | [3] 0.957 | [4] 0.941 | [5] 0.985 | [6] 0.924 | [7] 0.987 | [8] 0.985 | [30] 0.993 | [9] 0.984 | [10] 1.01 | [28] 1 | [11] 0.971 | [12] 1.02 | [29] 1.01 | [13] 0.952 | [14] 1.02 | [15] 1.03 | [16] 0.99 | [17] 0.959 | [18] 0.99 | [19] 0.987 | [20] 0.95 | [21] 1 | [22] 1.02 | [23] 0.994 | S. cerevisiae deletion strains, locus YOL006C, strain TOP1, active compounds read low 0.997 | [24] 0.85 | [25] 0.988 | [26] 0.976 | [27] 1.01

O=C1c2ccccc2C(=O)N1CN(CCSc1ccccc1)CN1C(=O)c2ccccc2C1=O
inactive: [1] 1.01 | [2] 0.987 | [4] 0.992 | [6] 0.993 | [7] 0.987 | [8] 0.993 | [30] 1 | [9] 1.01 | [10] 0.986 | [28] 1.03 | [11] 1.01 | [12] 0.981 | [29] 1 | [13] 0.986 | [14] 1 | [15] 0.957 | [16] 1.07 | [17] 0.973 | [18] 0.992 | [19] 1.01 | [20] 1.01 | [21] 0.978 | [22] 0.994 | [23] 1 | [24] 0.995 | [25] 0.964 | [26] 1.05

O=C1C(SCCO)=C(SCCO)C(=O)c2ccccc21
inactive: S. cerevisiae deletion strains, locus YAL040C, strain CLN3, active compounds read low 1.06 | S. cerevisiae deletion strains, locus YCL061C, strain MRC1 (second series), active compounds read low 0.982 | [6] 0.981 | S. cerevisiae deletion strains, locus YDR363W, strain ESC2, active compounds read low 0.966 | S. cerevisiae deletion strains, locus YER002W, strain NOP16, active compounds read low 1.04 | [8] 0.982 | S. cerevisiae deletion strains, locus YNL175C, strain NOP13, active compounds read low 0.988 | S. cerevisiae deletion strains, locus YNL197C, strain WHI3, active compounds read low 0.99 | S. cerevisiae deletion strains, locus YNL224C, strain SQS1, active compounds read low 0.985 | [25] 0.996
active: S. cerevisiae deletion strains, locus YMR307W, strain GAS1, active compounds read low 0.751 | S. cerevisiae deletion strains, locus YOR083W, strain WHI5 (second series), active compounds read low 0.858
